Test results taken from PubChem BioAssay.
Activity calls are given as the source filed them. Unless noted, how the calls were made is not given here.

What was measured:
[1] = tested on: Wnt5a (protein binding on small-molecule microarray); assay: Wnt5a binders on small-molecule microarray, primary screen, biophysical, 635/667 nm fluorescence (AID 1142); conditions: 635 nm fluorescence, higher = more signal;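 further: fluorescence read at 667 nm with signal to noise per printed feature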
[2] = cell viability in Huh7 cells, primary screen, cytotoxicity control for HCV replication inhibitor project, CellTiter-Glo luminescence, basal, 48 h (AID 1143); conditions: Huh7 HCV replicon, higher = more signal, called active from +8 up or from −8 down;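 further: Huh7 hepatoma cells carrying a hepatitis C replication reporter with no stimulus; test concentration not given here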
[3] = P. aeruginosa biofilm formation inhibitors, primary screen, PAO1 strain, BacTiter-Glo luminescence, LB-PBS (AID 1144); conditions: 12 h, higher = more signal
[4] = CREB reporter modulators without forskolin, primary screen, cell-based, PC12, CRE-LacZ reporter, unstimulated (AID 1145); conditions: no forskolin, luminescence, 4.5 h, higher = more signal, called active from +8 up or from −8 down
[5] = CREB reporter modulators under forskolin, primary screen, cell-based, PC12, CRE-LacZ reporter, forskolin-stimulated (AID 1146); conditions: luminescence, 4.5 h, higher = more signal, called active from +8 up or from −8 down;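 further: PC12 cells with 6xCRE LacZ reporter stimulated by forskolin 10 µM; beta-galactosidase reporter signal reflecting CREB driven transcription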
[6] = molecular target: Streptavidin (Streptomyces avidinii) (UniProt P22629); assay: streptavidin binders on small-molecule microarray, primary screen, artefact control for SMM compound annotation, biophysical, 635/667 nm fluorescence (AID 1147); conditions: streptavidin binding, higher = more signal;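 further: signal reflects streptavidin binding to arrayed compounds as a control protein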
[7] = small-molecule binders of probe aInhba, primary screen, biochemical, small-molecule microarray, 635/667 nm fluorescence (AID 1148); conditions: higher = more signal;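 further: score merges 667nm spot fluorescence with signal-to-noise for antibody binding to printed compounds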
[8] = molecular target: Torsin-1A (Homo sapiens) (UniProt O14656); assay: torsin A binders from cell lysate, primary screen, small-molecule microarray, wild-type, 635/667 nm (AID 1149); conditions: COS7 hTOR1A-WT lysate, 635 nm fluorescence, higher = more signal
[9] = molecular target: Torsin-1A (Homo sapiens) (UniProt O14656); assay: small-molecule binders of mutant TOR1A in lysate, primary screen, cell lysate, small-molecule microarray, COS7 lysate, 635/667 nm fluorescence (AID 1150); conditions: COS7 hTOR1A mutant lysate, 635 nm fluorescence, higher = more signal;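 further: score pools 667 nm emission and signal to noise measuring lysate protein binding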
[10] = tested on: Sonic hedgehog protein (Shh); assay: small-molecule binders of Shh protein, primary screen, biochemical, small-molecule microarray, 635/667 nm fluorescence (AID 1151); conditions: small-molecule microarray binding, 635 nm fluorescence; higher = more signal;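 further: Shh protein binding to compounds spotted on small-molecule microarray slides; score combines spot fluorescence intensity with signal-to-noise across triplicate slides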
[11] = E. coli DRC41 culture turbidity changes, primary screen, E. coli filamentation inducer project, strain DRC41, OD650, 48 h (AID 1152);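 further: E. coli MC1000 strain DRC41 lacking acrAB efflux pump and sulA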; conditions: E. coli DRC41 (acrAB sulA), higher = more signal, called active from +8 up or from −8 down
[12] = small-molecule binders of probe aLefty1, primary screen, biochemical, small-molecule microarray, 635/667 nm fluorescence (AID 1153); conditions: higher = more signal;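 further: score merges spot fluorescence with signal-to-noise ratio from the scanned slide images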
[13] = PSAC antagonists in infected red cells, primary screen, cell-based, P. falciparum Indochina, OD700, 1 h (AID 1154); conditions: P. falciparum Indochina infected RBC osmotic lysis, higher = more signal, called active from +8 up or from −8 down
[14] = PSAC antagonists in infected red cells, primary screen, cell-based, P. falciparum Indochina, OD700, 2 h (AID 1155);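 further: lysis reports solute entry through the parasite surface anion channel PSAC; channel blockers reduce lysis of infected cells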; conditions: P. falciparum Indochina infected erythrocytes, osmotic lysis OD700; higher = more signal, called active from +8 up or from −8 down
[15] = osmotic lysis modulators in infected erythrocytes, primary screen, PSAC antagonist project, cell-based, P. falciparum Indochina, OD700, 3 h (AID 1156); conditions: higher = more signal, called active from +8 up or from −8 down
[16] = PSAC antagonists in infected red cells, primary screen, cell-based, P. falciparum Indochina, OD700, 18 h (AID 1157); conditions: P. falciparum Indochina infected erythrocytes, osmotic lysis OD700, 18 h; higher = more signal, called active from +8 up or from −8 down
[17] = modulators of S6 phosphorylation in cells, primary screen, cell-based, A549, cytoblot, luminescence, serum-stimulated (AID 1158); conditions: A549 phospho-S6 cytoblot, 5 h, higher = more signal;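 further: serum-stimulated A549 lung adenocarcinoma cells; signal is phosphorylated S6 detected by cytoblot immunostaining with HRP secondary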
[18] = molecular target: NADPH oxidase 2 (Homo sapiens) (UniProt P04839); assay: NOX2-dependent H2O2 signal modulators, primary screen, NOX inhibitor project, cell-based, HEK293-NOX2, PMA-stimulated, Amplex Red fluorescence (AID 1159); conditions: 45 min, higher = more signal, called active from +8 up or from −8 down; further: test concentration not given here
[19] = molecular target: NADPH oxidase 4 (Homo sapiens) (UniProt Q9NPH5); assay: NOX4-dependent H2O2 signal modulators, primary screen, NOX inhibitor project, cell-based, HEK293-NOX4, tetracycline-induced, Amplex Red fluorescence (AID 1160); conditions: 45 min, higher = more signal, called active from +8 up or from −8 down
[20] = molecular target: NADPH oxidase 5 (Homo sapiens) (UniProt Q96PH1); assay: NOX5-dependent H2O2 signal modulators, primary screen, NOX inhibitor project, cell-based, HEK293-NOX5, Amplex Red fluorescence (AID 1161); conditions: HEK293-NOX5, ionomycin, 45 min, higher = more signal
NADPH oxidase 5 (Homo sapiens), sequence (Q96PH1 whole entry, looked up): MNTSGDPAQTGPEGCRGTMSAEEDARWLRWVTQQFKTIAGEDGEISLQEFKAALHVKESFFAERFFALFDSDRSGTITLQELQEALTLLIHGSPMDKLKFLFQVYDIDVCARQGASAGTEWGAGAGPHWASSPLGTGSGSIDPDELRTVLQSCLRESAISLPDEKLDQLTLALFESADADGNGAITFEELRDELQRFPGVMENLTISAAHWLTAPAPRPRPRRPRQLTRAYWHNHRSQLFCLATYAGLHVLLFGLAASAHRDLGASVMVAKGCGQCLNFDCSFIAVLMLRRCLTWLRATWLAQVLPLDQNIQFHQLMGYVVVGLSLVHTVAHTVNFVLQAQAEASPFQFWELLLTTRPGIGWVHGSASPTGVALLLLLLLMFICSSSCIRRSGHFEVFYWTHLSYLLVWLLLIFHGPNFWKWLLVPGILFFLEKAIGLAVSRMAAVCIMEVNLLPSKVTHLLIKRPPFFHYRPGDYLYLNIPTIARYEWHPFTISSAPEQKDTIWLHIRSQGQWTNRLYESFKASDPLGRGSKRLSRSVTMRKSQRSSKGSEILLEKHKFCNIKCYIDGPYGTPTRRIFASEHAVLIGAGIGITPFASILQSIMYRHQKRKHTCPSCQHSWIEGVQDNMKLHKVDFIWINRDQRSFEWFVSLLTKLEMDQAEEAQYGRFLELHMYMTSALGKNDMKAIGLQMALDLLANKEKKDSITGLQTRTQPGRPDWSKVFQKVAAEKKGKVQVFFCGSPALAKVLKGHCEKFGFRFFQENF

Torsin-1A (Homo sapiens), sequence (O14656 whole entry, looked up): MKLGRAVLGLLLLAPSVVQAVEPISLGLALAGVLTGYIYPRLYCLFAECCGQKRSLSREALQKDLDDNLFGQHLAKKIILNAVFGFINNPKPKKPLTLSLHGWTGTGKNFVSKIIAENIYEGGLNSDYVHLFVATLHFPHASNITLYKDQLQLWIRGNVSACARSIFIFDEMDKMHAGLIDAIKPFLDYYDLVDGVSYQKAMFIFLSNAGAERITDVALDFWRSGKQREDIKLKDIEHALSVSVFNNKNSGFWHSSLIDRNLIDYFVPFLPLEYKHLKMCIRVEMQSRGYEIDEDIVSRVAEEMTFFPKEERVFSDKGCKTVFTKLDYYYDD
NADPH oxidase 4 (Homo sapiens), sequence (Q9NPH5 whole entry, looked up): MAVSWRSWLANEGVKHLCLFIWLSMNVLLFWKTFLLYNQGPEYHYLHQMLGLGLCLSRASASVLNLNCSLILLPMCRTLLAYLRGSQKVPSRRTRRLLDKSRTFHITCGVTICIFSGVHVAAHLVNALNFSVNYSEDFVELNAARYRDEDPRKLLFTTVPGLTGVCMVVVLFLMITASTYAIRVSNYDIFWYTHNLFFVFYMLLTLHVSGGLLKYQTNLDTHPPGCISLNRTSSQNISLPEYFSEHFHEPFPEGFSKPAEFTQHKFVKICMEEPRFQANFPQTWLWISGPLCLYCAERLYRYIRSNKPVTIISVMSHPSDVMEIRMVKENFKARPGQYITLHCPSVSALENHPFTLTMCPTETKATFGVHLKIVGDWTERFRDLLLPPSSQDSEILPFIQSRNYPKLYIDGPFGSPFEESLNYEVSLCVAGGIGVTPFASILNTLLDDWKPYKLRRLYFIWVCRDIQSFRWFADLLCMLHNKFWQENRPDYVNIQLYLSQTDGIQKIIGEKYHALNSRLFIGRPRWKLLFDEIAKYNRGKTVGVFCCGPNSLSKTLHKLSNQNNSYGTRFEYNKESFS
Streptavidin (Streptomyces avidinii), sequence (P22629 whole entry, looked up): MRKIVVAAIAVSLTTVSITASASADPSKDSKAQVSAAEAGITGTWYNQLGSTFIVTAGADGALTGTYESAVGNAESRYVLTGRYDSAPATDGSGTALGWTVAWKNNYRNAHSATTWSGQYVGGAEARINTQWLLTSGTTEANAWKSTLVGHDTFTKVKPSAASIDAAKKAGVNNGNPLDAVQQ
NADPH oxidase 2 (Homo sapiens), sequence (P04839 whole entry, looked up): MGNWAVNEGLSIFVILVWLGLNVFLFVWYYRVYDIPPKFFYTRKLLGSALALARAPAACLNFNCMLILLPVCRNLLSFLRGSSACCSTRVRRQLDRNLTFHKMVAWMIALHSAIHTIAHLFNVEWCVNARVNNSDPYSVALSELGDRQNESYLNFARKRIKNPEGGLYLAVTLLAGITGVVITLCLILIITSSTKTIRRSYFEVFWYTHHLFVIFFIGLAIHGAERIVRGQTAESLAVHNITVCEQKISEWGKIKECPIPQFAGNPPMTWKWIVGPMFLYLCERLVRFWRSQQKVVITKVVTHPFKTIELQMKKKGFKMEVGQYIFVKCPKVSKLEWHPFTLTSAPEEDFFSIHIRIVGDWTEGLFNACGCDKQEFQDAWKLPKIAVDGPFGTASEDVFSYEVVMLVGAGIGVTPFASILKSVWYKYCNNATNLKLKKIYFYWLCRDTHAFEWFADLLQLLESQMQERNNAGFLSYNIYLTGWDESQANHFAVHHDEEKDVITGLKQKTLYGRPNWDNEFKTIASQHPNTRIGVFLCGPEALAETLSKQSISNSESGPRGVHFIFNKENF

| SMILES | composite z-score [1] | z-score [2] | z-score [3] | z-score [4] | z-score [5] | composite z-score [6] | composite z-score [7] | composite z-score [8] | composite z-score [9] | composite z-score [10] | z-score [11] | composite z-score [12] | z-score [13] | z-score [14] | z-score [15] | z-score [16] | z-score [17] | z-score [18] | z-score [19] | z-score [20] |
| --- | --- | --- | --- | --- | --- | --- | --- | --- | --- | --- | --- | --- | --- | --- | --- | --- | --- | --- | --- | --- |
| O=C1C2C=CC(C(O)c3ccc4c(c3)OCO4)N(Nc3ccccc3)C2C(=O)N1c1ccccc1 (stereo not given) | 0.096 | -0.924 (inactive) | -0.648 (inactive) | 0.44 (inactive) | 0.993 (inactive) | 1.52 | 0.143 | -0.277 | 0.426 | 0.0743 | -1.27 (inactive) | 0.065 | 0.805 (inactive) | 0.384 (inactive) | 1.15 (inactive) | 1.39 (inactive) | -0.777 | -0.279 (inactive) | 0.756 (inactive) | -1.12 |
| COCCOC(=O)N1C(=O)[C@@]2(c3cc(C#CCNC(N)=O)ccc31)[C@H](c1ccc(O)cc1)N1[C@H](c3ccccc3)[C@H](c3ccccc3)OC(=O)[C@H]1[C@@H]2C(N)=O | -0.503 | -0.522 (inactive) | 0.175 (inactive) | 0.224 (inactive) | 0.645 (inactive) | -1.53 | -0.331 | -0.57 | -0.934 | -1.56 | 0.847 (inactive) | -0.67 | 0.646 (inactive) | 0.783 (inactive) | -0.158 (inactive) | 0.386 (inactive) | 0.285 | 0.37 (inactive) | 0.163 (inactive) | 0.361 |
| Cc1ccc(S[C@]2(C(=O)NC(C)C)CC(=O)N(C(C)C)[C@@H]2c2ccc(CO)cc2I)cc1 | -0.0983 | -2.59 (inactive) | -0.468 (inactive) | 0.324 (inactive) | -0.3 (inactive) | -0.368 | -0.15 | -1.07 | 0.885 | -0.244 | -0.745 (inactive) | 0.207 | 4.77 (inactive) | 0.342 (inactive) | 0.59 (inactive) | 0.397 (inactive) | 0.293 | 1.8 (inactive) | -1.53 (inactive) | -0.227 |
| O=C1N(CCS(=O)(=O)c2ccccc2)Cc2ccccc2[C@@H]2OC(c3ccc(OCCCO)cc3)=N[C@]12CCS(=O)(=O)c1ccccc1 | 1.24 | -1.5 (inactive) | 0.151 (inactive) | 3.2 (inactive) | -0.897 (inactive) | 0.844 | -0.108 | 0.827 | 1.51 | 1.4 | -0.769 (inactive) | 0.568 | 26 (active) | 18.8 (active) | 3.14 (inactive) | 2.44 (inactive) | -0.355 | 1.5 (inactive) | 2.01 (inactive) | 1.96 |
| CCOC(=O)C1=CCC(c2ccco2)N(S(=O)(=O)c2ccc(C)cc2)C1 (stereo not given) | 0.45 | -2.95 (inactive) | -1.65 (inactive) | -0.0228 (inactive) | 0.887 (inactive) | 1.64 | 0.0841 | 0.55 | 1.24 | 0.409 | 0.323 (inactive) | 0.247 | 9.57 (active) | 1.24 (inactive) | 0.252 (inactive) | 0.731 (inactive) | 0.406 | -0.176 (inactive) | -1.26 (inactive) | 0.758 |
| O=C(O)[C@H]1C[C@H]2C(=O)N[C@@H](Cc3ccccc3)C(=O)N2[C@H]1c1cccc(OCCO)c1 | 0.223 | -0.6 (inactive) | 0.28 (inactive) | 1.23 (inactive) | -0.178 (inactive) | 0.105 | 0.0663 | 1.42 | 1.71 | 1.9 | 0.262 (inactive) | 0.121 | 4.38 (inactive) | 0.547 (inactive) | -2.49 (inactive) | 0.204 (inactive) | 0.146 | -3.4 (inactive) | -4.87 (inactive) | -2.33 |
| CO[C@H]1O[C@H](CO)[C@@H](OC(=O)Nc2ccc(C#N)cc2)[C@@H]2OC(=O)[C@H](Cc3cccc(Br)c3)C/C=C/C[C@@H](Cc3cccc(Br)c3)C(=O)O[C@@H]12 | 0.563 | -3.82 (inactive) | -1.36 (inactive) | -0.602 (inactive) | -0.404 (inactive) | 0.336 | -0.0327 | 0.185 | -0.163 | 1.34 | 0.766 (inactive) | 0.941 | 1.52 (inactive) | -0.178 (inactive) | 0.842 (inactive) | 0.558 (inactive) | -0.257 | -1.59 (inactive) | 0.311 (inactive) | -0.214 |
| COC(=O)[C@@]1(Cc2ccc(OC)cc2)[C@H]2c3cc(C(=O)N4CCCC4)n(Cc4ccc(OC(F)(F)F)cc4)c3C[C@H]2CN1C(=O)c1ccccc1 | 0.622 | -3.34 (inactive) | 0.488 (inactive) | -0.565 (inactive) | -0.239 (inactive) | 1.73 | 0.0925 | -1.04 | -0.89 | -1.05 | -1.32 (inactive) | 0.029 | 2.24 (inactive) | 0.453 (inactive) | -0.0152 (inactive) | 1.06 (inactive) | -0.174 | 1.11 (inactive) | 1.56 (inactive) | 2.4 |
